Laboratory results as given in PubChem BioAssay (NCATS).
Results filed as inconclusive are left out. Activity calls are given as the source filed them. Calls come from the whole dose curve; as a rule, active = well fitted cell-killing curve with a large enough effect; inconclusive = small, poorly fitted or top-dose-only effect, or effect the other way; inactive = no such curve, though single readings can be large or run the other way. Starred links: 1 amine or outer side, 2 acyl side, 3 side chain; linkers in the order of their positions; H or OH if unused. Positions of bridges follow the written chain, without caps; N, C: chain ends. Non-standard residues stand in square brackets, D forms with d. Residues, ends and D or L forms follow the SMILES beside them. Chains are numbered I, II in the order given. Actinocin(9to1) = Cc1c2oc3c(C)ccc(C(=O)[*:1])c3nc-2c(C(=O)[*:2])c(N)c1=O; NMeV = CN[CH](C(=O)O)C(C)C; Sar = CNCC(=O)O

assay: Quantitative High-Throughput drug screen in 47 multiple myeloma cell lines against the NCATS MIPE library collection: MMM1_PLB cell viability assay (AID 1918976); conditions: MMM1 myeloma cells viability, CellTiter-Glo, 48 h; series mostly up to 45.8 µM; viability (% of control): at the top concentration; note: nearly all actives have a fitted effect of over 35% in size
From the text: PI: Beverly A. Mock Ph.D.
Laboratory of Cancer Biology and Genetics,
Center for Cancer Research, National Cancer Institute,
National Institute of Health, Bethesda, Maryland
Drug resistance and disease progression are common in multiple myeloma (MM) patients, underscoring the need for new therapeutic combinations. […] We hypothesized that effective combinations would reduce MYC expression and enhance p16 activity. […] These preclinical data identify potentially useful drug combinations for evaluation in drug-resistant MM and reveal potential mechanisms of combined drug sensitivity.
Described herein is the primary MIPE qHTS used to cherrypick compounds. Validated compounds were then further tested for potential synergistic activiy.
[1] Peat TJ, Gaikwad SM, Dubois W, Gyabaah-Kessie N, Zhang S, Gorjifard S, Phyo Z, Andres M, Hughitt VK, Simpson RM, Miller MA, Girvin AT, Taylor A, Williams D, D'Antonio N, Zhang Y, Rajagopalan A, Flietner E, Wilson K, Zhang X, Shinn P, Klumpp-Thomas C, McKnight C, Itkin Z, Chen L, Kazandijian D, Zhang J, Michalowski AM, Simmons JK, Keats J, Thomas CJ, Mock BA. Drug combinations identified by high-throughput screening promote cell cycle transition and upregulate Smad pathways in myeloma. Cancer Lett. 2023 Aug 1;568:216284. doi: 10.1016/j.canlet.2023.216284. Epub 2023 Jun 24. PMID: 37356470; PMCID: PMC10408729.
SEQUENCE No. (e.g., 1, 2, 3, etc.); […] (e.g., Cells, Incubation, Reagent, etc.); VALUE and DESCRIPTION.
1; Cells; 5 uL; white, solid bottom 1536-well Greiner assay plate.
2; Compounds; 23 nL; Kalypsis pin tool (Wako USA) equipped with a 1536-well pin head to transfer to the assay plates.
3; Incubation; 48 hours; 37C incubation.
4; Reagent;5uL; CellTiter Glo (Promega).
5; Detector; 425V; Luminescence; Viewlux PerkinElmer.
NOTES (numbers refer to Sequence numbers above)
1. The cell-based screening methods employed in this study were like those previously published. Briefly, the corresponding myeloma cell lines were screened in 1,536-well plates with 500 cells, 5-uL per well for inhibition of cell viability (assessed by measuring ATP levels with CellTiterGlo).
2. NCATS MIPE 4.0 library of approved and investigational drugs were added using the Kalypsis pin tool. Wells treated with DMSO only for 100% viability and media only for 0% viability were used as controls.
3. The assay plates were covered and incubated for 48 hours in a 37C, 5% CO2 incubator with controlled humidity.
4. After 48 hours, CellTilter-GloTM luminescent substrate mix (Promega) reagent was added to the assay plate and plates we incubated for 5 min at room temperature.
5. Signal was measured as median relative luminescence units on a ViewLux (PerkinElmer) multiplate reader.
[1] Heske CM, Davis MI, Baumgart JT, Wilson K, Gormally MV, Chen L, Zhang X, Ceribelli M, Duveau DY, Guha R, Ferrer M, Arnaldez FI, Ji J, Tran HL, Zhang Y, Mendoza A, Helman LJ, Thomas CJ. Matrix Screen Identifies Synergistic Combination of PARP Inhibitors and Nicotinamide Phosphoribosyltransferase (NAMPT) Inhibitors in Ewing Sarcoma. Clin Cancer Res. 2017 Dec 1;23(23):7301-7311. doi: 10.1158/1078-0432.CCR-17-1121. Epub 2017 Sep 12. PMID: 28899971; PMCID: PMC6636827.
Potency is the fitted concentration of half-maximal effect.

| SMILES | Potency | viability (% of control) |
| --- | --- | --- |
| Cn1cc(C2=C(c3c4n(c5ccccc35)CCC(CN)C4)C(=O)NC2=O)c2ccccc21 (stereo not given) | 20.9 µM (active) | – |
| COc1cc2c(cc1O)CCC1C2CC[C@@]2(C)C1CC[C@@H]2O (stereo not given in full) | 6.62 µM (active) | – |
| C=C1C(=O)O[C@H]2[C@@H]1CCC(C)=CCC[C@@]1(C)O[C@@H]21 | 13.2 µM (active) | – |
| CN[C@@H]1C[C@H]2O[C@@](C)([C@H]1OC)n1c3ccccc3c3c4c(c5c6ccccc6n2c5c31)C(=O)N[C@H]4O | 1.48 µM (active) | – |
| Oc1ccc(-c2ccc(-c3cc(Nc4cccc(CNC5CC5)c4)n[nH]3)cc2)c(O)c1 | 2.35 µM (active) | – |
| COc1ccc(S(=O)(=O)Nc2cc(-c3c(O)ccc4ccccc34)c(O)c3ccccc23)cc1 | 16.6 µM (active) | – |
| COc1cccc2c1C(=O)c1c(O)c3c(c(O)c1C2=O)C[C@@](O)(C(=O)CO)C[C@@H]3O[C@H]1C[C@H](N)[C@H](OC2CCCCO2)[C@H](C)O1 (stereo not given in full) | 1.18 µM (active) | – |
| CC[C@H]1OC(=O)[C@H](C)[C@@H](O[C@H]2C[C@@](C)(OC)[C@@H](O)[C@H](C)O2)[C@H](C)[C@@H](O[C@@H]2O[C@H](C)C[C@H](N(C)C)[C@@H]2O)[C@](C)(OC)C[C@@H](C)C(=O)[C@H](C)[C@@H](O)[C@]1(C)O | – | 114% (inactive) |
| CCN(CC)CCCCNc1ncc2c(n1)N(C)C(=O)N(c1c(Cl)c(OC)cc(OC)c1Cl)C2 | 9.35 µM (active) | – |
| N#CC(=C(N)Sc1ccc(N)cc1)c1ccccc1C(F)(F)F | – | 92.5% (inactive) |
| COc1cc([C@@H]2c3cc4c(cc3[C@H](O)[C@H]3COC(=O)[C@@H]23)OCO4)cc(OC)c1OC | 0.469 µM (active) | – |
| Cc1nc(NC(=O)N2CCC[C@@H]2C(N)=O)sc1-c1ccnc(C(C)(C)C(F)(F)F)c1 | 0.59 µM (active) | – |
| CC(C)[C@H](CO)Nc1nc(Nc2cccc(Cl)c2)c2ncn(C(C)C)c2n1 | 26.4 µM (active) | – |
| C=CC(=O)Nc1ccc2ncnc(Nc3ccc(OCc4cccc(F)c4)c(Cl)c3)c2c1 | 18.7 µM (active) | – |
| Nc1nc(N)c2nc(-c3cccc(O)c3)c(-c3cccc(O)c3)nc2n1 | 20.9 µM (active) | – |
| N#Cc1cc(NC(=O)Nc2nnc(-c3ccncc3)s2)ccc1-c1cn[nH]c1 | 3.32 µM (active) | – |
| CC(C)(C)c1nc2c3cc[nH]c(=O)c3c3cc(F)ccc3c2[nH]1 | 0.662 µM (active) | – |
| Nc1ccc(C(=O)Nc2cccc(-c3nc(N4CCOCC4)c4oc5ncccc5c4n3)c2)cn1 | 16.6 µM (active) | – |
| COc1cc(N2CCC(C(N)=O)CC2)ccc1Nc1nc(N)c(Cl)c(Nc2ccccc2S(=O)(=O)C(C)C)n1 | 0.209 µM (active) | – |
| CCCNC(=O)[C@H]1O[C@H]1C(=O)N[C@H](C(=O)N1CCC[C@@H]1C(=O)OC)C(C)CC (stereo not given in full) | 16.6 µM (active) | – |

| SMILES | Potency | viability (% of control) |
| --- | --- | --- |
| CC(C=CC(=O)NO)=C[C@@H](C)C(=O)c1ccc(N(C)C)cc1 | 0.187 µM (active) | – |
| C[C@]12CC[C@@H]3c4ccc(O)cc4CC[C@H]3[C@H]1CC[C@H]2O | 16.6 µM (active) | – |
| COc1ccc(S(=O)(=O)Nc2cccnc2Nc2ccc(O)cc2)cc1 | 1.48 µM (active) | – |
| C[C@@]12C(=O)OC(=O)[C@@]1(C)C1CCC2O1 | 1.87 µM (active) | – |
| CC(C)(O)Cn1c(NC(=O)c2ccc(-c3cn[nH]c3)s2)nc2cc(CN3CCOCC3)ccc21 | 2.09 µM (active) | – |
| Cn1cc(-c2cnn3c(N)c(Br)c([C@H]4CCCNC4)nc23)cn1 | 0.662 µM (active) | – |
| O=C(O)c1ccc(Nc2ncc3c(n2)-c2ccc(Cl)cc2C(c2c(F)cccc2F)=NC3)cc1 | – | 120% (inactive) |
| COc1cccc2c1C(=O)c1c(O)c3c(c(O)c1C2=O)C[C@@](O)(C(C)=O)C[C@H]3O[C@H]1C[C@H](N)[C@H](O)[C@H](C)O1 | 0.166 µM (active) | – |
| Cc1c2oc3c(C)ccc(C(=O)NC4C(=O)NC(C(C)C)C(=O)N5CCCC5C(=O)N(C)CC(=O)N(C)C(C(C)C)C(=O)OC4C)c3nc-2c(C(=O)NC2C(=O)NC(C(C)C)C(=O)N3CCCC3C(=O)N(C)CC(=O)N(C)C(C(C)C)C(=O)OC2C)c(N)c1=O (stereo not given) (I: TVP[Sar][NMeV] / II: TVP[Sar][NMeV]; ester I:1-I:C, II:1-II:C; linker I:N-II:N via Actinocin(9to1); configuration not given here) | – | -1.78% (inactive) |
| COc1cc(O)c2c(c1)C1OC1C[C@H](O)[C@H](O)C(=O)C=CC[C@H](C)OC2=O (stereo not given in full) | 18.7 µM (active) | – |
| CCc1nc(-c2cccc(C)c2)c(-c2ccnc(NC(=O)c3ccccc3)c2)s1 | 16.6 µM (active) | – |
| C=CC(=O)N1CCc2ccc(-n3c(=O)ccc4cnc5ccc(-c6cnn(C)c6)cc5c43)cc21 | 1.87 µM (active) | – |
| Cc1cnn(C)c1C(=O)Nc1cc(Nc2ccc3c(C=Cc4ccccn4)n[nH]c3c2)ccc1F | 13.2 µM (active) | – |
| CCOC(=O)N1CCN([N+]([O-])=NOc2ccc([N+](=O)[O-])cc2C#N)CC1 | 0.526 µM (active) | – |
| C[C@@H](Oc1ccc2[nH]nc(C=Cc3cnn(CCO)c3)c2c1)c1c(Cl)cncc1Cl | 1.87 µM (active) | – |
| O=C(Nc1cccc(Nc2ncc(Br)c(NCCc3cnc[nH]3)n2)c1)N1CCCC1 | 18.7 µM (active) | – |
| CCc1c(O)cc(O)c(C(=O)c2ccc(OCCN3CCOCC3)c(OC)c2)c1CC(=O)N(CCOC)CCOC | 1.48 µM (active) | – |
| CC(C=CC1=C(C)CCCC1(C)C)=CC=CC(C)=CC(=O)Nc1ccc(O)cc1 | 21.5 µM (active) | – |
| CCOc1cc2c(c(F)c1OCC)C(=N)N(CC(=O)c1cc(N3CCOCC3)c(OC)c(C(C)(C)C)c1)C2 | 10.5 µM (active) | – |
| Cc1coc2c1C(=O)C(=O)c1c-2ccc2c(C)cccc12 | 20.9 µM (active) | – |
